Assay results published in PubChem BioAssay (EPA / NIEHS).
Results filed as inconclusive are left out. Some structures have more than one record in an assay (separate samples or runs), and their calls can disagree. Calls of active or inactive are those of the source. How the source made its calls, unless noted: active means hit-call score of the fitted dose curve at least 0.9, where 1 is the maximum; inactive means score below 0.9.

Columns and labels:
[1] = CCTE_Shafer_MEA_dev_firing_rate_mean: CCTE's Neural Network Formation Assay for Mean Firing Rate, Shafer Lab (AID 2284031);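 on AC50: curve fitted for loss of firing so AC50 reflects decreased mean firing rate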
Outline: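 Extracellular spike frequency, AUC over DIV 5–12 recordings, in rat cortical neuron MEA cultures dosed from plating; loss direction vs DMSO.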

[2] = CCTE_Shafer_MEA_dev_per_burst_spike_percent: CCTE's Neural Network Formation Assay for Percent of Spikes in a Burst, Shafer Lab (AID 2284032);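 on AC50: fitted as a decrease in burst spike percentage below DMSO baseline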
Outline: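 Value is trapezoidal AUC over recordings on days 5, 7, 9 and 12 of the well-mean fraction of spikes falling in single-electrode bursts; rat cortical cultures exposed continuously from plating, treatment renewed DIV 5 and 9, fitted downward against DMSO.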

[3] = CCTE_Shafer_MEA_dev_active_electrodes_number: CCTE's Neural Network Formation Assay for Number of Active Electrodes, Shafer Lab (AID 2284040; active means hit-call score of the fitted dose curve at least 0.9, where 1 is the maximum;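 on AC50: potency for loss of active electrodes versus DMSO so lower counts are hits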)
Outline: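 Developing rat cortical networks on MEAs, exposed DIV 0–12. Value is the AUC of active-electrode counts (≥5 spikes/min) from days 5, 7, 9, 12, relative to DMSO.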

[4] = CCTE_Shafer_MEA_dev_burst_rate: CCTE's Neural Network Formation Assay for Burst Rate, Shafer Lab (AID 2284042);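 on AC50: potency for loss of burst rate below DMSO control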
Outline: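 Primary rat cortical neurons on PEI-coated 48-well MEA plates (laminin added with cells at plating) (16 electrodes/well), exposed from plating to day 12, dosing renewed at DIV 5 and 9. Burst rate averaged over active electrodes, recorded DIV 5, 7, 9, 12, summarized as AUC; loss versus DMSO.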

[5] = CCTE_Shafer_MEA_dev_bursting_electrodes_number: CCTE's Neural Network Formation Assay for Number of Bursting Electrodes, Shafer Lab (AID 2284043; active means hit-call score of the fitted dose curve at least 0.9, where 1 is the maximum;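 on AC50: potency is for loss of bursting electrodes relative to DMSO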)
Outline: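 Counted: electrodes with burst rate ≥1 per 2 min in each well. Cells: primary rat cortex, 1.5 x 10^5/well, on 16-electrode MEA wells. Exposure: DIV 0–12, compound renewed DIV 5 and 9. Recording days 5, 7, 9, 12; AUC vs DMSO baseline.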

[6] = CCTE_Shafer_MEA_acute_burst_percentage_mean: CCTE's Neural Acute Assay for Percentage of Spikes in a Burst, Shafer Lab (AID 2284017);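 on AC50: curve fitted for loss of signal so potency reflects decreased burst percentage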
Outline: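 Primary rat cortical neurons on 48-well MEA plates, treated on DIV 13 or 15 at 0.03-40 uM. Spikes detected at 8x rms noise at 37C; percent change from 40-min baseline to 40-min post-dose recording, fitted versus DMSO.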

[7] = CCTE_Shafer_MEA_acute_burst_percentage_std: CCTE's Neural Acute Assay for Standard Deviation of Burst Percentage, Shafer Lab (AID 2284018);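 further: fitted in the negative direction so actives lower burst percentage SD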
Outline: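 Primary rat cortical neurons on 16-electrode MEA wells were recorded 40 min at baseline (DIV 13 or 15), then 40 min after compound (0.03-40 uM), at 37 C. Well value is SD across electrodes of spikes-in-bursts/total spikes; endpoint is percent change, DMSO-referenced.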

[8] = CCTE_Shafer_MEA_acute_per_network_burst_spike_number_mean: CCTE's Neural Acute Assay for Average Number of Spikes in a Network Burst, Shafer Lab (AID 2284019)
Outline: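 Acute exposure of rat primary cortical networks (DIV 13/15) on MEAs; adaptive spike detection at 8x rms noise, 37 C. Percent change in spikes per network burst after 40 min with compound (0.03-40 uM), negative direction vs DMSO.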

[9] = CCTE_Shafer_MEA_acute_per_network_burst_spike_number_std: CCTE's Neural Acute Assay for Standard Deviation of Number of Spikes in a Network Burst, Shafer Lab (AID 2284020);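 further: fitted for decrease in spike-number SD versus DMSO so actives lower it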
Outline: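 Acute MEA exposure, rat cortical neurons, 0.03-40 uM. Per-well % change versus own baseline; DMSO as negative control.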

[10] = CCTE_Shafer_MEA_acute_per_network_burst_electrodes_number_mean: CCTE's Neural Acute Assay for Mean Number of Electrodes in a Network Burst, Shafer Lab (AID 2284021);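 further: curves fitted for decreases only so hits reduce electrodes per burst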
Outline: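 Cultures of rat cortex neurons were exposed on DIV 13 or 15 to compounds at 0.03-40 uM in at least three wells each. Activity over 40 min before and 40 min after exposure at 37 C gave the percent change in electrodes per network burst.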

[11] = CCTE_Shafer_MEA_acute_network_burst_percentage: CCTE's Neural Acute Assay for Percentage of Network Bursts, Shafer Lab (AID 2284022);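 further: curves fitted for loss so actives lower network burst percentage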
Outline: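 Cortical neurons from rat were grown over microelectrode arrays and used on day 13 or 15 in vitro. Wells with at least 10 active electrodes received test chemical at 0.03-40 uM. Activity during 40 min of exposure was compared with the preceding 40-min baseline.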

[12] = CCTE_Shafer_MEA_acute_cross_correlation_area: CCTE's Neural Acute Assay for Area of Cross Correlation, Shafer Lab (AID 2284024);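 further: area under pooled inter-electrode spike cross-correlation near zero lag as percent change from own baseline; curves fitted for loss of cross-correlation area so actives lower synchrony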
Outline: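 Acute exposure of mature rat cortical networks (day 13 or 15 post-plating) to 0.03-40 uM compound. Spontaneous spiking on MEA, 40 min pre- and post-dose at 37 C.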

[13] = CCTE_Shafer_MEA_acute_cross_correlation_HWHM: CCTE's Neural Acute Assay for Cross Correlation at Half Width at Half Maximum, Shafer Lab (AID 2284026);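 further: percent change per well from pre-dose baseline in spike cross-correlogram half width; hits are a decrease in cross-correlogram half width relative to DMSO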
Outline: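 Primary cortex (rat), MEA, DIV 13/15; compound 0.03-40 uM; 40 min pre + 40 min post at 37 C; spike threshold 8x rms; wells need ≥10 active electrodes; endpoint = % change in cross-correlogram HWHM vs baseline, DMSO negative control.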

[14] = CCTE_Shafer_MEA_acute_synchrony_index: CCTE's Neural Acute Assay for Synchrony, Shafer Lab (AID 2284027);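 further: network synchrony index of spontaneous spiking in primary rat cortical neurons on MEAs; fitted for loss of signal so actives lower synchrony relative to DMSO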
Outline: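 Acute exposure of rat primary cortical neurons (DIV 13 or 15) at 0.03-40 uM. Synchrony index, 40 min before vs after, as % change relative to DMSO control.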

[15] = CCTE_Deisenroth_AIME_384WELL_CTox_Active: Cytotoxicity Assessment (CTOX) in CCTE's 384-well Estrogen Receptor Transactivation Assay with AIME metabolic competence (metabolism positive), Deisenroth Lab (AID 2284037; active means hit-call score of the fitted dose curve at least 0.9, where 1 is the maximum;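 further: chemicals first conditioned 2 h by alginate-bound induced rat liver S9 before cells; activity means signal loss indicating cell death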)
Outline: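 VM7Luc4E2 breast cells received medium pre-incubated 2 h with chemical over alginate microspheres holding induced male Sprague Dawley rat liver S9; viability read 24 h later by protease-substrate fluorescence. Loss of signal, bidirectional fit, 0.002–200 uM.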

[16] = CCTE_Shafer_MEA_acute_interburst_interval_mean: CCTE's Neural Acute Assay for Mean Interburst Interval, Shafer Lab (AID 2284016);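 further: percent change of mean interburst interval versus each well's own pre-dose baseline; curves fitted for decrease in interburst interval relative to DMSO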
Outline: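 Rat primary cortical neurons on 48-well MEAs at DIV 13 or 15 were exposed acutely to 0.03-40 uM. Spikes detected at 8x rms noise, 37 C. Mean interburst interval from 40 min recordings expressed as percent change from 40 min pre-treatment baseline.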

[17] = CCTE_Deisenroth_AIME_384WELL_CTox_Inactive: Cytotoxicity Assessment (CTOX) in CCTE's 384-well Estrogen Receptor Transactivation Assay without AIME metabolic competence (metabolism negative), Deisenroth Lab (AID 2284039; active means hit-call score of the fitted dose curve at least 0.9, where 1 is the maximum;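 further: cell viability via live-cell protease substrate cleaved to fluorescent probe; cells exposed 24 h to medium preincubated 2 h with alginate-water beads without S9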)
Outline: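 VM7Luc4E2 cells, metabolism-negative arm: test chemicals (0.002–200 uM, 10 points) pre-incubated 2 h with alginate-water microspheres, then medium transferred to cells for 24 h. Viability read as protease-substrate cleavage to fluorescent probe; loss-of-signal, bidirectional fitting.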

[18] = target: Estrogen receptor (Homo sapiens) (UniProt P03372); experiment: CCTE_Deisenroth_AIME_384WELL_LUC_Active: CCTE's 384-well Estrogen Receptor Transactivation Assay with AIME metabolic competence (ERTA luciferase; metabolism positive), Deisenroth Lab (AID 2284030; active means hit-call score of the fitted dose curve at least 0.9, where 1 is the maximum)
Estrogen receptor (Homo sapiens), sequence (P03372 whole entry, looked up): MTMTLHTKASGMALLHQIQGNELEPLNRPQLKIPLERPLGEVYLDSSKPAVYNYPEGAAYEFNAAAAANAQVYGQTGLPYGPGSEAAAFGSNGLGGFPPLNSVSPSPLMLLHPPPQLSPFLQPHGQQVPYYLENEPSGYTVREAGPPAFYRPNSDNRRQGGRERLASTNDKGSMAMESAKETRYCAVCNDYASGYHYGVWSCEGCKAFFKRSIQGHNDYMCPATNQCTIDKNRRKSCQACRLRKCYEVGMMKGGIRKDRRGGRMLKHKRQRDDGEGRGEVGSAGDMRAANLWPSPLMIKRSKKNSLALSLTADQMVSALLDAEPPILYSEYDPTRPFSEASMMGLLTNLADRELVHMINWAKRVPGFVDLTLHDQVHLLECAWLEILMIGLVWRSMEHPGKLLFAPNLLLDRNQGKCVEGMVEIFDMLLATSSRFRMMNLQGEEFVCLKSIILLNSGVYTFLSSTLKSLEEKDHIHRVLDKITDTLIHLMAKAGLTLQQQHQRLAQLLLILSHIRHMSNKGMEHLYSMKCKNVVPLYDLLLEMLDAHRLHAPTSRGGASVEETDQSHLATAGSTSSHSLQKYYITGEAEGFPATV
Outline: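 In this metabolism-positive format, a 2-hour exposure to alginate-immobilized rat S9 precedes a 24 hour luciferase transactivation readout in VM7Luc4E2 cells. Dosing spans 10 concentrations from 0.002 to 200 uM.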

[19] = target: Estrogen receptor (Homo sapiens) (UniProt P03372); experiment: CCTE_Deisenroth_AIME_384WELL_LUC_Inactive: CCTE's 384-well Estrogen Receptor Transactivation Assay without AIME metabolic competence (ERTA luciferase; metabolism negative), Deisenroth Lab (AID 2284038; active means hit-call score of the fitted dose curve at least 0.9, where 1 is the maximum;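 further: hits raise estrogen receptor luciferase signal so potencies reflect agonists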)
Outline: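 Metabolism-negative mode: AIME lids stamped in alginate-water, no hepatic S9. 2 h chemical incubation → medium onto VM7Luc4E2 ERTA, 24 h. Readout luciferase luminescence; gain-of-signal fit vs 17beta-estradiol. Conc. 0.002 - 200 uM.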

[20] = target: Estrogen receptor (Homo sapiens) (UniProt P03372); experiment: CCTE_Deisenroth_AIME_384WELL_LUC_Shift: CCTE's 384-well Estrogen Receptor Transactivation Assay with AIME metabolic competence data shift (ERTA luciferase; difference in metabolism positive and negative), Deisenroth Lab (AID 2284041);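 further: shift is response with S9 minus without S9 so positive means metabolism raised ER signal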
Outline: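 Here, parent compounds undergo 2 h phase I metabolism by PB/BNF-induced rat S9 before 24 h transactivation in VM7Luc4E2 cells; the curve models S9-positive minus S9-negative response over a 10-point series.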

Measured: AC50

O=C(CC(=O)C(F)(F)C(F)(F)C(F)(F)F)c1cccs1
active: [2] 8.19 µM | [3] 8.83 µM | [5] 8.13 µM
inactive: [1] | [4]

OCC(F)(F)C(F)(F)C(F)(F)C(F)(F)C(F)(F)C(F)(F)C(F)(F)C(F)(F)C(F)(F)C(F)(F)C(F)(F)F
active: [2] 15 µM | [3] 15 µM | [5] 6.73 µM
inactive: [1] | [2] | [3] | [4] | [5]

CC(=O)Nc1ccc(O)cc1
inactive: [6] | [7] | [8] | [9] | [10] | [11] | [12] | [13] | [14] | [1] | [2] | [15] | [3] | [4] | [5]
active: [5] 0.0824 µM

FCOC(C(F)(F)F)C(F)(F)F
inactive: [1] | [2] | [3] | [4] | [5]

O=P(O)(O)CCC(F)(F)C(F)(F)C(F)(F)C(F)(F)C(F)(F)C(F)(F)C(F)(F)C(F)(F)F
inactive: [1] | [4]
active: [2] 4.78 µM | [3] 4.18 µM | [5] 2.39 µM

CCCCCCCCCCCC
active: [17] 100 µM
not listed: [1] | [2] | [3] | [4] | [5] | [18] | [19] | [20]
inactive: all other assays above

O=C(O)C(F)(F)OC(F)(F)C(F)(F)OC(F)(F)C(F)(F)OC(F)(F)C(F)(F)C(F)(F)C(F)(F)F
inactive: [1] | [2] | [3] | [4]

CCCCc1oc2ccccc2c1C(=O)c1cc(I)c(OCCN(CC)CC)c(I)c1
inactive: [16] | [6] | [7] | [8] | [9] | [10] | [11] | [12] | [14]

CCC(C)c1ccccc1O (stereo not given)
inactive: [16] | [7] | [8] | [9] | [10] | [12] | [15]
active: [6] 7.61 µM | [11] 5 µM | [13] 8.95 µM | [14] 7.45 µM | [17] 0.00093 µM

Oc1c(Cl)cc(Cl)cc1Sc1cc(Cl)cc(Cl)c1O
active: [6] 7.11 µM | [9] 5 µM | [11] 7.49 µM | [13] 9.62 µM | [14] 8.67 µM
inactive: [16] | [7] | [8] | [10] | [12]

N=C(N)c1ccc(OCCCCCOc2ccc(C(=N)N)cc2)cc1
active: [6] 26.9 µM | [7] 31.8 µM | [10] 2.5 µM | [13] 32 µM | [14] 26.3 µM
inactive: [16] | [8] | [9] | [11] | [12]

COC(=O)C(F)(F)C(F)(F)C(F)(F)F
inactive: [1] | [2] | [3] | [4] | [5]

O=C1NS(=O)(=O)c2ccccc21
active: [12] 0.00962 µM
not listed: [15] | [17] | [18] | [19] | [20]
inactive: all other assays above

Nc1ccn([C@@H]2O[C@H](CO)[C@@H](O)C2O)c(=O)n1 (stereo not given in full)
active: [1] 0.471 µM | [2] 0.341 µM | [3] 0.472 µM | [4] 0.314 µM | [5] 0.333 µM

CN(C)CCOC(c1ccccc1)c1ccccc1
active: [16] 7.21 µM | [6] 5 µM | [10] 1.25 µM | [11] 7.74 µM | [2] 10 µM | [3] 6.36 µM | [5] 4.33 µM
inactive: [7] | [8] | [9] | [12] | [14] | [1] | [4]

COc1cc([N+](=O)[O-])ccc1N
inactive: [18] | [19] | [20]
active: [15] 118 µM | [17] 100 µM
